Some test systems named below: HCT-15 colon; HT29 colon; SNB-75 CNS; SNB-19 CNS; U251 CNS; PC-3 prostate; SK-MEL-5 melanoma; UACC-62 melanoma; LOX IMVI melanoma; SK-MEL-28 melanoma.
Test in all cases: NCI-60 one-dose screen, 48 h (100 = growth as untreated, 0 = no growth, -100 = all killed)
What all share (details): 10 µM

About 83,000 compounds went through this panel and 20% of them were active in at least one assay; those are over-represented in the sample as a whole.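 The test compound was applied at a single concentration to cells in 96-well plates for 48 hours, and percent growth was recorded.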 Values without a mark were called inactive. Calls of active or inactive are those of the source. Rule for the calls: active = growth percent below 10; inactive = the rest.

Turning to `COc1ccc(CSc2nc3cc(OC)c(OC)cc3c(=O)n2-c2ccc(OC)cc2OC)cc1`, the growth is 80.6% in the experiment on HCT-15 colon; 88% with HT29 colon; 90.3% in the experiment with SNB-75 CNS; 79.6% in the experiment with SNB-19 CNS; 85.9% in the experiment on U251 CNS; 55.6% in the experiment on PC-3 prostate. Besides, the growth with SK-MEL-5 melanoma was 80.5%; in the experiment on UACC-62 melanoma it was 80.2%; with LOX IMVI melanoma it was 83.4%; in the experiment on SK-MEL-28 melanoma it was 102%.
As for `c1ccc(COCC[P+](c2ccccc2)(c2ccccc2)c2ccccc2)cc1`, the growth in the experiment with HCT-15 colon is 71.9%; in the experiment with HT29 colon, 1.21% (active); in the experiment with SNB-75 CNS, -5.5% (active); in the experiment on SNB-19 CNS, 9.79% (active); in the experiment with U251 CNS, 5.43% (active); in the experiment on PC-3 prostate it was -4.87% (active). For the same compound, the growth in the experiment with SK-MEL-5 melanoma is -72% (active); in the experiment on UACC-62 melanoma it was 2.32% (active); with LOX IMVI melanoma, -32.2% (active); in the experiment with SK-MEL-28 melanoma, 14.6%.
As for `CCn1nc(-c2ccccn2)c2cccnc2c1=S`, the growth with HCT-15 colon was 67.2%; with HT29 colon, 51.9%; in the experiment on SNB-75 CNS, 95.4%; with SNB-19 CNS, 93.9%; in the experiment on U251 CNS, 74.5%; with PC-3 prostate, 38.4%. Moreover, the growth in the experiment on SK-MEL-5 melanoma was 59.3%; in the experiment on UACC-62 melanoma, 81.2%; in the experiment with LOX IMVI melanoma it was 87.5%; in the experiment on SK-MEL-28 melanoma, 89.4%.
As to `CC(=O)/C(=C\c1ccc(Cl)cc1)c1ccccc1`, the growth is 10.3% in the experiment on HCT-15 colon; 2.71% (active) in the experiment on HT29 colon; 37.4% in the experiment with SNB-75 CNS; 29.7% in the experiment on SNB-19 CNS; 13.6% in the experiment on U251 CNS; 21.9% with PC-3 prostate. Besides, the growth was -35.6% (active) with SK-MEL-5 melanoma, 29.2% in the experiment with UACC-62 melanoma, 0.385% (active) with LOX IMVI melanoma and 65% with SK-MEL-28 melanoma.
Consider `N=C(N)c1ccc(-c2ccc(-c3cccs3)s2)nc1`, for which the growth was 12.2% in the experiment with HCT-15 colon; -20.1% (active) in the experiment on HT29 colon; 41.3% in the experiment on SNB-75 CNS; 87.8% in the experiment on SNB-19 CNS; 28% with U251 CNS; 43.7% in the experiment with PC-3 prostate. Also, the growth was 68.6% in the experiment with SK-MEL-5 melanoma, 86.8% in the experiment on UACC-62 melanoma, 10.5% in the experiment on LOX IMVI melanoma and 83.7% with SK-MEL-28 melanoma.
With `CCOc1ccc(-n2cc(-c3ccc(N(C)C)cc3)[n+]3c2CCCCC3)cc1`, the growth in the experiment with HCT-15 colon was 75.8%; with HT29 colon it was 9.2% (active); with SNB-75 CNS it was 18.4%; in the experiment on SNB-19 CNS, 20.3%; in the experiment on U251 CNS, 8.21% (active); in the experiment with PC-3 prostate, 4.48% (active). For the same compound, the growth was -92.4% (active) in the experiment on SK-MEL-5 melanoma, 20.4% with UACC-62 melanoma, 12.7% in the experiment on LOX IMVI melanoma and 51.2% in the experiment on SK-MEL-28 melanoma.
With `COc1cc(-c2cc(-c3cc(OC)c(OC)c(OC)c3)nc3nc(N)[nH]c(=O)c23)ccc1Oc1ccnc2cc(Cl)ccc12`, the growth is 14.6% in the experiment on HCT-15 colon; 104% with HT29 colon; -8.67% (active) with SNB-75 CNS; 59.4% with SNB-19 CNS; 23% in the experiment with U251 CNS; 25.9% in the experiment with PC-3 prostate. Moreover, the growth in the experiment with SK-MEL-5 melanoma was 27%; in the experiment with UACC-62 melanoma, 49.8%; with LOX IMVI melanoma, 27.8%; in the experiment on SK-MEL-28 melanoma, 56.9%.
Consider `CC(=O)OC1Oc2ccccc2-c2oc(=O)c(-c3cc(=O)oc4cc(O)ccc34)cc21` (stereo not given), for which the growth with HCT-15 colon is 80.8%; with HT29 colon, 86.9%; in the experiment with SNB-75 CNS, 76%; in the experiment on SNB-19 CNS, 95%; with U251 CNS, 89.6%; in the experiment on PC-3 prostate it was 75.9%. Moreover, the growth is 80.1% in the experiment with SK-MEL-5 melanoma, 84.9% with UACC-62 melanoma, 83.8% in the experiment with LOX IMVI melanoma and 111% with SK-MEL-28 melanoma.
`CCCCCCCCCCCCCC[n+]1ccccc1`: the growth in the experiment with HCT-15 colon is 34.5%; in the experiment on HT29 colon it was -52.4% (active); with SNB-75 CNS, -39.5% (active); in the experiment with SNB-19 CNS, -45.4% (active); with U251 CNS, -88.3% (active); in the experiment on PC-3 prostate, -80.8% (active). Also, the growth was -95.3% (active) in the experiment with SK-MEL-5 melanoma, -81.1% (active) in the experiment with UACC-62 melanoma, -72.1% (active) in the experiment on LOX IMVI melanoma and -23.5% (active) in the experiment on SK-MEL-28 melanoma.
`NCCNc1ccc2cc(-c3nc4ccccc4[nH]3)c(=O)oc2c1`: the growth in the experiment on HCT-15 colon was 79.4%; with HT29 colon, 108%; in the experiment with SNB-75 CNS, 85.1%; in the experiment on SNB-19 CNS it was 105%; in the experiment on U251 CNS, 94.9%; with PC-3 prostate, 79.7%. Besides, the growth in the experiment on SK-MEL-5 melanoma was 93.5%; in the experiment with UACC-62 melanoma, 87.4%; in the experiment with LOX IMVI melanoma, 85%; in the experiment with SK-MEL-28 melanoma, 93.7%.
Take `COc1cc(C(c2c[nH]c3ccccc23)N2CCCC2)ccc1OCc1ccccc1` (stereo not given): the growth was 77.1% in the experiment with HCT-15 colon; 78.5% in the experiment on HT29 colon; 41.3% in the experiment with SNB-75 CNS; 87.5% in the experiment on SNB-19 CNS; 86% in the experiment on U251 CNS; 55.1% in the experiment on PC-3 prostate. The growth with SK-MEL-5 melanoma was 75.6%; in the experiment with UACC-62 melanoma it was 60.9%; in the experiment with LOX IMVI melanoma, 68.9%; with SK-MEL-28 melanoma it was 98%.
Take `COc1ccc(-c2nc(-c3nc4ccc(OC)cc4[nH]3)c3ccccn23)cc1`: the growth in the experiment on HCT-15 colon is 59.7%; in the experiment with HT29 colon it was 58.6%; with SNB-75 CNS, 57%; in the experiment on SNB-19 CNS, 85.5%; in the experiment on U251 CNS, 61.6%; with PC-3 prostate, 35%. The growth in the experiment with SK-MEL-5 melanoma is 59%; with UACC-62 melanoma, 79%; in the experiment on LOX IMVI melanoma it was 71.1%; in the experiment on SK-MEL-28 melanoma, 98.1%.
Take `S=c1c2ncccc2c(-c2ccccn2)nn1Cc1ccccn1`: the growth was 98.9% with HCT-15 colon; 93.7% in the experiment with HT29 colon; 77.1% with SNB-75 CNS; 103% with SNB-19 CNS; 95% with U251 CNS; 73.8% with PC-3 prostate. The growth in the experiment with SK-MEL-5 melanoma is 105%; in the experiment with UACC-62 melanoma, 104%; in the experiment with LOX IMVI melanoma, 94.8%; with SK-MEL-28 melanoma, 117%.

For the origin of these results see PubChem BioAssay (NCI).
